From PubChem BioAssay (NCATS)
Results filed as inconclusive are left out. Where a call stands in place of a potency, no number is given. Calls of active or inactive are those of the source. Calls come from the whole dose curve; as a rule, active = well fitted activation curve with a large enough effect; inconclusive = small, poorly fitted or top-dose-only effect; inactive = flat fitted curve, though single readings scatter.

assay: Primary redox qHTS assay for identification of artifact compounds. (AID 1845223); details: Amplex Red/HRP redox cycling with DTT, fluorescence; series mostly up to 53.8 µM
Method in brief: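 Amplex Red (25 uM) and HRP (250 mU/mL) in HBSS, with compounds for 15 min, then 250 uM DTT for 30 min, room temperature, dark. Fluorescence 525/598 nm read; normalized to DMSO and 10 uM DA3003; Hill fit.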
Potency is the fitted concentration of half-maximal effect.

Question: Which Potency does the source give for `CC[C@H]1OC(=O)C[C@@H](O)[C@H](C)[C@@H](O[C@@H]2O[C@H](C)[C@@H](O)[C@H](N(C)C)[C@H]2O)[C@@H](CCN2C[C@H](C)C[C@H](C)C2)C[C@@H](C)C(=O)/C=C/C(C)=C/[C@@H]1CO[C@@H]1O[C@H](C)[C@@H](O)[C@@H](OC)[C@H]1OC` here?
Answer: Its Potency is “inactive”.

Question: For `Cc1cc(C)cc(NC(=O)Cc2ccc(OC(C)(C)C(=O)O)cc2)c1`, which Potency is on record?
Answer: The Potency was “inactive”.

Question: For `CC(C)CC(=O)OC[C@H]1O[C@@](COC(=O)CC(C)C)(O[C@H]2O[C@H](CO)[C@@H](O)[C@H](O)[C@H]2OC(=O)CC(C)C)[C@@H](OC(=O)CC(C)C)[C@@H]1O`, which Potency is on record?
Answer: Its Potency is “inactive”.

Question: For `O=C(NN1CCCCC1)c1nn(-c2ccc(Cl)cc2Cl)c(-c2ccc(C#Cc3ccc(C(F)(F)F)cc3)s2)c1CNS(=O)(=O)N1CCCC1`, which Potency is on record?
Answer: Its Potency is “inactive”.

Question: Which Potency does the source give for `CC(C)(O)C1CCC2(C)C3C(O)C4C(C13)C42CO` (centres undefined) here?
Answer: The Potency was “inactive”.

Question: For `COc1ccc(/C=C/C(=O)O[C@@H]2[C@@H](O)[C@H](C)O[C@@H](OC3C4C=COC(O[C@@H]5O[C@H](CO)[C@@H](O)[C@H](O)[C@H]5O)C4C4(CO)OC34)[C@@H]2O)cc1OC` (some centres undefined), which Potency is on record?
Answer: The Potency was “inactive”.

Question: Which Potency does the source give for `CC(C)(O)c1ccc2c(c1)C(O)CC1C(C)(C(=O)O)CCCC21C` (centres undefined) here?
Answer: The Potency was “inactive”.

Question: With `CC1(C)O[C@@]2(C)CC[C@@H]1C[C@@H]2OC1OC(CO)C(O)C(O)C1O` (some centres undefined) as the molecule, how does the Potency read?
Answer: The Potency was “inactive”.

Question: For `COC1CC(=O)C23C(=O)NC(CC(C)C)C2C(C)C(C)=CC3/C=C(\C)CCC1O` (centres undefined), which Potency is on record?
Answer: The Potency was “inactive”.

Question: With `CC1(C)CC[C@]2(C(=O)O)CC[C@]3(C)C(=CCC4[C@@]5(C)C[C@@H](O)[C@H](O)C(C)(C)C5CC[C@]43C)[C@@H]2[C@@H]1O` (some centres undefined) as the molecule, how does the Potency read?
Answer: The Potency was “inactive”.

Question: Which Potency does the source give for `CC1(C)CC[C@]2(C(=O)O)CC[C@]3(C)C(=CCC4[C@@]5(C)CCC(O[C@@H]6OC[C@H](O)[C@H](O)[C@H]6O[C@@H]6O[C@H](CO)[C@@H](O)[C@H](O)[C@H]6O)[C@@](C)(CO)C5CC[C@]43C)[C@@H]2C1` (some centres undefined) here?
Answer: The Potency was “inactive”.

Question: For `C[C@@H]1C[C@H]2[C@@H]3CCC4=CC(=O)C=C[C@]4(C)[C@@]3(F)[C@@H](O)C[C@]2(C)[C@@]1(O)C(=O)COP(=O)(O)O`, which Potency is on record?
Answer: The Potency was “inactive”.

Question: With `COc1cc([C@@H]2Oc3c(OC)cc(CCCO)cc3[C@@H]2CO[C@@H]2O[C@H](CO)[C@@H](O)[C@H](O)[C@H]2O)ccc1O` as the molecule, how does the Potency read?
Answer: The Potency was “inactive”.

Question: For `CCOc1cc2ncc(C#N)c(Nc3ccc(OCc4ccccn4)c(Cl)c3)c2cc1NC(=O)/C=C/CN(C)C`, which Potency is on record?
Answer: Its Potency is “inactive”.

Question: For `CNc1nc(Nc2cnn([C@H]3CCN(C4COC4)C[C@@H]3F)c2Cl)ncc1C(F)(F)F`, which Potency is on record?
Answer: Its Potency is “inactive”.

Question: For `C=C1C2=CC(O)C(C)C1(C)CC/C(C)=C/CCC1(C)OC1C2=O` (centres undefined), which Potency is on record?
Answer: The Potency was “inactive”.

Question: With `C=CC1C(O[C@@H]2O[C@H](CO)[C@@H](O)[C@H](O)[C@H]2O)OC=C(C(=O)OC)C1CC(=O)O` (some centres undefined) as the molecule, how does the Potency read?
Answer: The Potency was “inactive”.

Question: Which Potency does the source give for `COc1cc(/C=C/C(=O)O[C@H]2[C@H](O)[C@@H](CO)O[C@@]2(CO)O[C@H]2O[C@H](COC(=O)c3ccc(O)cc3)[C@@H](O)[C@H](O)[C@H]2O)cc(OC)c1OC` here?
Answer: Its Potency is “inactive”.

Question: Which Potency does the source give for `CC(=O)OC[C@@]12[C@@H](OC(C)=O)C[C@@H](C)[C@](C)([C@@H]3C[C@H]4C=CO[C@H]4O3)[C@H]1CCC[C@]21CO1` here?
Answer: Its Potency is “inactive”.

Question: With `NC(=O)c1cccc(-c2cc(O)cc(OC(=O)NC3CCCCC3)c2)c1` as the molecule, how does the Potency read?
Answer: Its Potency is “inactive”.

Question: Which Potency does the source give for `C=C1C(OC(C)=O)C(=O)C2C(C)(C)C(OC(C)=O)CCC2(C)C1CC(OC(C)=O)/C(C)=C/COC(C)=O` (centres undefined) here?
Answer: Its Potency is “inactive”.

Question: With `COc1ccc([C@@H]2N[C@H](C(=O)O)Cc3c2[nH]c2ccccc32)cc1CN1CCN(c2ccccc2F)CC1` as the molecule, how does the Potency read?
Answer: Its Potency is “inactive”.

Question: For `O=C1NCc2nc3ccccc3c(=O)n2C1Cc1c[nH]c2ccccc12` (centres undefined), which Potency is on record?
Answer: Its Potency is “inactive”.

Question: For `CC(=O)NC(C(=O)OC1CCC(C)(C)C2CC=C3C(=O)OCC3(O)C12C)C(C)C` (centres undefined), which Potency is on record?
Answer: Its Potency is “inactive”.

Question: For `O=C(C1CC1)N1CC[C@@H](Cc2n[nH]c(=O)n2-c2ccc(-c3ccc4occc4c3)cc2)C1`, which Potency is on record?
Answer: The Potency was “inactive”.

Question: With `CC1OC(O[C@H]2[C@@H](O)C[C@@]3(C)C([C@H](O)C[C@]4(C)C3CC=C3C5CC(C)(C)CC[C@]5(C(=O)OC5OC(CO)C(O)C(O)C5OC5OCC(OC6OCC(OC7OCC(O)C(O)C7O)C(O)C6O)C(OC6OCC(O)(CO)C6O)C5O)CC[C@]34C)[C@]2(C)CO)C(O)C(O)C1O` (some centres undefined) as the molecule, how does the redox activity (% of DA3003) read?
Answer: The redox activity (% of DA3003) was 1.03% [at 11.5 µM] (inactive).

Question: Which redox activity (% of DA3003) does the source give for `C/C=C(\C)C(=O)O[C@@H]1CC2[C@@H](CC=C3C[C@@H](O[C@H]4C[C@H](OC)[C@H](O[C@H]5C[C@H](OC)[C@H](O[C@H]6C[C@H](OC)[C@H](O[C@H]7C[C@@H](OC)[C@H](O[C@@H]8O[C@H](CO)[C@@H](O)[C@H](O)[C@H]8O)[C@@H](C)O7)[C@@H](C)O6)[C@@H](C)O5)[C@@H](C)O4)CC[C@@]32C)[C@@]2(O)CC[C@H](C(C)=O)[C@@]12C` (some centres undefined) here?
Answer: Its redox activity (% of DA3003) is -9.41% [at 11.5 µM] (inactive).

Question: With `C=C1CCC(OC(C)=O)C2(C)CC3(O)OC(=O)C(C)=C3CC12` (centres undefined) as the molecule, how does the Potency read?
Answer: The Potency was “inactive”.

Question: For `COc1cc2c(cc1OC)CN(C(=O)[C@@H](NCc1ccncc1)C(C)(C)C)CC2`, which Potency is on record?
Answer: Its Potency is “inactive”.

Question: Which Potency does the source give for `Cc1nn(C)c2c1C(c1ccc(C(F)(F)F)cc1)C(C#N)=C(N)O2` (centres undefined) here?
Answer: The Potency was 4.23 µM (active).

Question: Which Potency does the source give for `CC(C)C1=CC2=CCC3[C@](C)(CCC[C@@]3(C)C(=O)O)C2CC1O` (some centres undefined) here?
Answer: Its Potency is “inactive”.

Question: With `CC(=O)O[C@@H]1[C@H](O[C@@H]2OC[C@](O)(CO)[C@H]2O)[C@@H](O[C@@H]2O[C@@H](C)[C@H](O)[C@@H](O)[C@H]2O)[C@H](OC(=O)[C@]23CCC(C)(C)C[C@H]2C2=CCC4[C@@]5(C)C[C@H](O)[C@H](O[C@@H]6O[C@H](C(=O)O)[C@@H](O)[C@H](O)[C@H]6O)[C@@](C)(C(=O)O)C5CC[C@@]4(C)[C@]2(C)CC3)O[C@@H]1C` (some centres undefined) as the molecule, how does the redox activity (% of DA3003) read?
Answer: The redox activity (% of DA3003) was 2.26% [at 11.5 µM] (inactive).

Question: For `OCC1=CC[C@@H]2C=CO[C@@H](O[C@@H]3O[C@H](CO)[C@@H](O)[C@H](O)[C@H]3O)[C@H]12`, which Potency is on record?
Answer: The Potency was “inactive”.

Question: Which Potency does the source give for `COc1cc(/C=C/C(=O)OC2CC3CCC2(C)C3(C)C)ccc1O` (centres undefined) here?
Answer: Its Potency is “inactive”.

Question: With `C/C=C/C1=CC2=C(CO1)C(=O)[C@](C)(O)[C@H](OC(=O)c1c(O)cc(OC)c(O)c1C)C2` as the molecule, how does the Potency read?
Answer: Its Potency is “inactive”.

Question: For `COc1ccccc1-n1c(SCC(=O)Nc2nc3ccc(C)cc3s2)nc2c(c1=O)SCC2`, which Potency is on record?
Answer: The Potency was “inactive”.

Question: With `C=C1CC[C@@H]2[C@](C)(CO[C@@H]3O[C@H](CO)[C@@H](O)[C@H](O)[C@H]3O)CCC[C@@]2(C)[C@@H]1CCC1=CCOC1=O` as the molecule, how does the Potency read?
Answer: Its Potency is “inactive”.

Question: With `COc1ccccc1CC(C(=O)O)N(C)C(=O)c1ccccc1` (centres undefined) as the molecule, how does the Potency read?
Answer: Its Potency is “inactive”.

Question: With `C=C1CCC2C(OC(=O)C2(O)COC(C)=O)C2C(=C)C(O)CC12` (centres undefined) as the molecule, how does the Potency read?
Answer: Its Potency is “inactive”.
